{"source": "PubChem BioAssay"}
{"tested_on": "XIP peptide (Xip251-270)", "experiment": "compounds binding XIP fragment 251-270 – biochemical, small-molecule microarray, fluorescence 635/667 nm, 0.5 µg/mL protein, primary screen (AID 1183)", "conditions": "fluorescence 635 nm, higher = more signal"}
{"compound": "C=C(COC)/C(=C/C[C@H](OC(=O)c1ccncc1)c1cccc(OCCO)c1)c1cnc2ccccc2c1", "composite z-score": 0.823}
{"compound": "CC(C)CNC(=O)[C@@H]1c2ccccc2C(=O)N(Cc2ccccc2)[C@H]1c1ccc(CO)cc1", "composite z-score": 0.0309}
{"compound": "C=C(COC)C(=O)CC[C@@H](OC(C)=O)c1ccc(OCCO)cc1", "composite z-score": 0.779}
{"compound": "CCCCC(=C=CC[C@H](O)c1ccc(OCCO)cc1)C[C@H](O)c1ccccn1", "composite z-score": 0.645}
{"compound": "CC(C)c1ccc(NN2C(C(O)C(C)C)C=CC3C(=O)N(c4ccccc4)C(=O)C32)cc1", "note": "(stereo not drawn)", "composite z-score": 0.778}
{"compound": "COCCOC(=O)N1C(=O)[C@@]2(c3cc(C#CC4=CCCCC4)ccc31)[C@H](C(=O)N1CCN(c3ncccn3)CC1)[C@H]1C(=O)O[C@H](c3ccccc3)[C@H](c3ccccc3)N1[C@@H]2c1ccccc1OCCO", "composite z-score": 0.59}
{"compound": "CC(C)C(=C=CC[C@@H](O)c1ccccc1OCCO)C[C@@H](O)c1cc(Cl)cc(Cl)c1O", "composite z-score": 0.748}
{"compound": "COc1ccc(C(O)C2C=CC3C(=O)N(C)C(=O)C3N2Nc2ccc([N+](=O)[O-])cc2[N+](=O)[O-])cc1OCc1ccccc1", "note": "(stereo not drawn)", "composite z-score": 0.753}
{"tested_on": "not listed separately", "experiment": "blood-stage malaria parasite viability loss – strain 3D7, DAPI fluorescence, 100 nL, primary screen (AID 1184);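 note: parasites grown inside human red blood cells in medium with human serum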", "conditions": "P. falciparum 3D7 growth, 3 d, higher = more signal"}
{"compound": "O=C1OCCC/C=C\\[C@H]2OC34C=CCN(Cc5ccccc5)C(=O)[C@H]3N(CCCCCO)C(=O)[C@@H]4C12", "note": "(stereo partly drawn)", "z-score": 0.259}
{"compound": "CO[C@H]1O[C@H](CO)[C@@H](OC(=O)Nc2ccc(C(F)(F)F)cc2)[C@H](OC(=O)Nc2ccccc2-c2ccccc2)[C@H]1OC(=O)Nc1ccccc1-c1ccccc1", "z-score": -1.8}
{"compound": "COCCOC(=O)N1C(=O)[C@@]2(c3cc(C#CCCO)ccc31)[C@H](C(=O)N1CCN(c3ncccn3)CC1)[C@H]1C(=O)O[C@H](c3ccccc3)[C@H](c3ccccc3)N1[C@@H]2c1ccc(O)cc1", "z-score": -0.278}
{"compound": "[N-]=[N+]=NCc1ccccc1[C@H]1OC(c2ccc(OCCCO)cc2)=N[C@@]1(Cc1ccccc1)C(=O)N1CCOCC1", "z-score": -2.62}
{"compound": "C=CCC(OC(C)=O)[C@@H]1[C@@H](N(Cc2ccc(-c3ccccc3)cc2)C(=O)c2ccc(C)cc2)c2cc(OCCCO)ccc2N1C(=O)c1ccc2ccccc2c1", "note": "(stereo partly drawn)", "z-score": -1.26}
{"compound": "CCCCC(O)C1C=CC2C(=O)N(C)C(=O)C2N1Nc1ccccc1", "note": "(stereo not drawn)", "z-score": -0.286}
{"compound": "COCCOC(=O)N1C(=O)[C@@]2(c3cc(C#CCC(C(=O)OC)C(=O)OC)ccc31)[C@H](C(=O)N1CCCCCCC1)[C@H]1C(=O)O[C@H](c3ccccc3)[C@H](c3ccccc3)N1[C@@H]2c1ccccc1OCCO", "z-score": -2.4}
{"compound": "COC(=O)[C@@]1(Cc2ccccc2)[C@H]2c3cc(C(=O)N4CCCC4)n(Cc4ccc(C(F)(F)F)nc4)c3C[C@H]2CN1C(=O)c1ccccc1", "z-score": -1.11}
{"compound": "CN1C(=O)[C@]2(CCS(=O)(=O)c3ccccc3)N=C(c3ccc(OCCCO)cc3)O[C@@H]2c2ccccc21", "z-score": -2.32}
{"compound": "C=CCC(OC(C)=O)[C@@H]1[C@@H](N(Cc2cccc3ccccc23)C(=O)c2cccc3ccccc23)c2cc(OCCCO)ccc2N1C(=O)Cc1ccc2ccccc2c1", "note": "(stereo partly drawn)", "z-score": -1.35}
{"compound": "CCCCNC(=O)c1ccc(C#C[Si](C)(C)C)c(OC(C)=O)c1", "z-score": -1.27}
{"compound": "CCOC(=O)C1=CC[C@@H](c2ccccc2Cl)N(S(=O)(=O)c2ccc(C)cc2)[C@H]1c1cccc(OC)c1", "z-score": -0.794}
{"compound": "Cc1ccc(F)cc1S(=O)(=O)N[C@@H]1CCN(Cc2ccc3c(c2)OCO3)C1", "z-score": 0.531}
{"compound": "C#CCN(C/C=C/c1ccccc1)[C@H](CO[Si](C)(C)C(C)(C)C)c1ccccc1", "z-score": -0.775}
{"compound": "N[C@@H](Cc1ccccc1)Cn1cc(C2(O)CCCCC2)nn1", "z-score": 0.493}
{"compound": "COCCOC(=O)N1C(=O)[C@@]2(c3cc(C#CCC(C(=O)OC)C(=O)OC)ccc31)[C@H](c1ccc(OCCO)cc1)N1[C@H](c3ccccc3)[C@H](c3ccccc3)OC(=O)[C@H]1[C@@H]2C(=O)N1CCCCCCC1", "z-score": -2.09}
{"compound": "COc1ccc(NC(=O)O[C@H]2[C@H](OC(=O)Nc3ccc4c(c3)OCO4)[C@H](OC(=O)Nc3ccc4c(c3)OCO4)[C@@H](OC)O[C@@H]2CO)cc1", "z-score": -2.24}
{"compound": "COc1ccc(NN2C(C(O)c3cc(C(F)(F)F)cc(C(F)(F)F)c3)C=CC3C(=O)N(C4CCCCC4)C(=O)C32)cc1", "note": "(stereo not drawn)", "z-score": -0.5}
{"compound": "COCCOC(=O)N1C(=O)[C@@]2(c3cc(C#Cc4ccc(OC)cc4)ccc31)[C@H](C(=O)Nc1nc3ccccc3s1)[C@H]1C(=O)O[C@H](c3ccccc3)[C@H](c3ccccc3)N1[C@@H]2c1ccccc1OCCO", "z-score": -1.96}
{"compound": "C=C(COC)/C(=C/C[C@H](OC(=O)c1ccncc1)c1ccc(OCCO)cc1)c1cc(C(=O)OC)ccc1OC", "z-score": -3.05}
{"compound": "COc1ccc([Si](C)(C)[C@H]2[C@H](CCO)O[C@@]3(C(=O)N(Cc4ccccc4)c4ccc(N(C=O)c5ccccc5)cc43)[C@@H]2C)cc1", "z-score": -2.74}
{"compound": "C=CC[C@]1(C(=O)OC)N=C(c2ccc(OCCCO)cc2)O[C@H]1c1ccccc1N=[N+]=[N-]", "z-score": -2.21}
{"compound": "COc1ccccc1CN1C(=O)c2ccccc2[C@](Cc2ccccc2I)(C(=O)NCCCN(C)C)[C@@H]1c1ccc(CO)cc1", "z-score": -2.36}
{"compound": "CC1CC/C=C\\[C@H]2OC34C=CCN(c5ccc(Cl)cc5)C(=O)[C@H]3N(CCCO)C(=O)[C@]4(C)C2C(=O)O1", "note": "(stereo partly drawn)", "z-score": 0.4}
{"compound": "CC[C@H](C)C(=O)O[C@H]1CC[C@]2(C)C3=C(CCC2C1(C)C)[C@]1(C)CC[C@H]([C@H](C)CCCC(C)C)[C@@]1(C)CC3", "note": "(stereo partly drawn)", "z-score": 0.231}
{"compound": "CCOC(=O)C[C@H]1[C@H](OC(=O)c2cc3ccccc3oc2=O)[C@@H](NC(=O)C2CCCCC2)c2cc(OCCCO)ccc2N1C(=O)Cc1ccc(OC)cc1", "z-score": -0.565}
{"compound": "CC(C)C(=C=CC[C@@H](O)c1cccc(OCCO)c1)CCO", "z-score": -0.115}
{"compound": "C=C(COC)/C(=C/C[C@H](OC(=O)c1ccncc1)c1cccc(OCCO)c1)c1cnc2ccccc2c1", "z-score": -2.72}
{"compound": "CC(C)CNC(=O)[C@@H]1c2ccccc2C(=O)N(Cc2ccccc2)[C@H]1c1ccc(CO)cc1", "z-score": -0.172}
{"compound": "C=C(COC)C(=O)CC[C@@H](OC(C)=O)c1ccc(OCCO)cc1", "z-score": -0.964}
{"compound": "CCCCC(=C=CC[C@H](O)c1ccc(OCCO)cc1)C[C@H](O)c1ccccn1", "z-score": -0.593}
{"compound": "CC(C)c1ccc(NN2C(C(O)C(C)C)C=CC3C(=O)N(c4ccccc4)C(=O)C32)cc1", "note": "(stereo not drawn)", "z-score": -0.63}
{"compound": "COCCOC(=O)N1C(=O)[C@@]2(c3cc(C#CC4=CCCCC4)ccc31)[C@H](C(=O)N1CCN(c3ncccn3)CC1)[C@H]1C(=O)O[C@H](c3ccccc3)[C@H](c3ccccc3)N1[C@@H]2c1ccccc1OCCO", "z-score": -2.32}
{"compound": "CC(C)C(=C=CC[C@@H](O)c1ccccc1OCCO)C[C@@H](O)c1cc(Cl)cc(Cl)c1O", "z-score": -1.39}
{"compound": "COc1ccc(C(O)C2C=CC3C(=O)N(C)C(=O)C3N2Nc2ccc([N+](=O)[O-])cc2[N+](=O)[O-])cc1OCc1ccccc1", "note": "(stereo not drawn)", "z-score": 0.664}
